GluA2 TARP mod: modulators of GluA2-stargazin AMPA receptor complexes, primary screen, cell-based, membrane potential dye; Voltage-dependent calcium channel gamma-2 subunit (Mus musculus) + Glutamate receptor 2 …; HEK293 GluA2+stargazin, membrane potential dye (FDSS), glutamate EC50; hits were called plate by plate, in both directions; calls only at 30 µM; hit rate 3.5% among 40,000;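 active means any of four per-well response measures lying three or more SD from its plate-wide compound average, in either direction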
GIRK2 activator: activators of NPY4-receptor-primed GIRK2 channels, summary, cell-based, HEK293, thallium flux; G protein-activated inward rectifier potassium channel 2 (Homo sapiens), P48051; HEK293 GIRK2/NPY4 cells, thallium flux fluorescence; activation (% efficacy), % for hits at 37.5 µM; 34,000 tested, under 10 active; AID 1259324, 2017;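 active means primary screen hit, no activity in plain HEK293 cells, and in GIRK2-only cells above 5% efficacy rising with concentration; inactive means the rest, including fluorescent compounds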;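 further: efficacy is normalized control-subtracted fluorescence 15 s after thallium addition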
Target sequence (P48051 whole entry, looked up): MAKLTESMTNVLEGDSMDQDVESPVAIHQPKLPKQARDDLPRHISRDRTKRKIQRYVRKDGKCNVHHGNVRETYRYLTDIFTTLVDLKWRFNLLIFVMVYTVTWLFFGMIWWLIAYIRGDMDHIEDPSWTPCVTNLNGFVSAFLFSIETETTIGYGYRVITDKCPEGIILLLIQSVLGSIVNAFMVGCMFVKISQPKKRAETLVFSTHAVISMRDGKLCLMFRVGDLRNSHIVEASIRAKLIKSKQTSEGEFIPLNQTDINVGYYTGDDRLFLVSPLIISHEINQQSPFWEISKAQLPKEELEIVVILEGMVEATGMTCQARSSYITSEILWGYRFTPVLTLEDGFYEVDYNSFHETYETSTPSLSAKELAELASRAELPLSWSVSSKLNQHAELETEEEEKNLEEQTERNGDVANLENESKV
Calls only; - = inactive; . = no result shown; + = active, no number. Many of the other results were omitted from the sample, so hits are more common in it than they were.

SMILES	GluA2 TARP mod	GIRK2 activator
CCOc1ccc2ccccc2c1C(=O)NCc1nc(C)no1	.	-
CCSc1nnc(NC(=O)c2csc(-c3cnccn3)n2)s1	-	-
O=C(CCCS(=O)(=O)c1ccccc1)Nc1nc2ccc([N+](=O)[O-])cc2s1	+	-
O=C1CCS(=O)(=O)N1c1ccc(S(=O)(=O)NCCc2cccs2)cc1	+	-
CN(C1CCCC1)S(=O)(=O)c1ccc(C(=O)Nc2ccc3c(c2)OCO3)cc1	-	.
COc1ccc(NC(=O)N2CCC(c3ccsc3)CC2)cc1	-	.
COc1ccc(CNC(=O)C(=O)NCCC2CCCCN2S(=O)(=O)c2ccccc2)cc1 (stereo not drawn)	-	.
CCOC(=O)c1c(NC(=O)COc2cccc3c2CCN(Cc2ccc(Br)cc2)C3=O)sc2c1CCC2	+	.
COc1ccc(N2CCN(c3nc4c(c(=O)[nH]c(=O)n4C)n3CC(=O)c3ccccc3)CC2)cc1	-	.
COc1ccc(S(=O)(=O)CC(=O)Nc2nc3c(Cl)c(Cl)ccc3s2)cc1	-	-
O=C(CSc1nnc(-c2ccncc2)o1)Nc1ccc2c(c1)OCCO2	-	-
CNc1nn(CC(=O)Nc2cccc(C(C)=O)c2)c(N)c1-c1nc(-c2ccccc2C)no1	-	-
COc1cc([N+](=O)[O-])cc2sc(NC(=O)c3ccc(S(=O)(=O)N(C)C4CCCC4)cc3)nc12	+	.
Cc1cc(N2CCCCC2)nc(N2CCN(C(=O)c3ccccc3)CC2)n1	+	.
O=C(NCC(O)c1ccc(C(F)(F)F)cc1)Nc1cccs1 (stereo not drawn)	+	.
Cc1cc(NC(=O)c2sccc2S(=O)(=O)N(C)c2ccccc2)ccc1Br	-	-
c1ccc(CNc2nc(N3CCOCC3)nc3ccccc23)cc1	+	.
Cc1nc(NCCNC(=O)Nc2ccc(Cl)c(C(F)(F)F)c2)cc(-n2cccn2)n1	+	-
O=C(COc1ncccn1)N1CCN(c2ccc(Nc3ccccn3)nn2)CC1	+	-
COc1ccccc1NC(=O)c1ccc(S(=O)(=O)N(C)C2CCCCC2)cc1	-	.
COc1ccc(-c2ccc(=O)n(CCCC(=O)N3CCc4ccccc43)n2)cc1OC	-	-
O=S(=O)(/C=C/c1ccccc1)N1CCN(c2ccc(-c3ccco3)nn2)CC1	-	-
Cc1ccc(C(=O)N2CCCc3ccccc32)cc1S(=O)(=O)N1CCOCC1	+	.
COC(=O)c1ccc(C(=O)Nc2sc3c(c2-c2nc4ccccc4s2)CCN(C(C)C)C3)cc1	-	.
O=C(CC1CCCCN1S(=O)(=O)c1ccccc1)NCCC1=CCCCC1 (stereo not drawn)	+	-
SMILES	GluA2 TARP mod	GIRK2 activator
O=C(NCCOc1ccc(F)cc1)c1cc(-c2cccs2)n(C2CCS(=O)(=O)C2)n1 (stereo not drawn)	-	-
Cc1ccc(NC(=O)Cn2cc(-c3nnc(-c4ccco4)o3)c3ccccc32)cc1Cl	-	-
CS(=O)(=O)N1CCC(C(=O)Nc2nc3c(s2)COc2ccccc2-3)CC1	.	-
Cc1ccc(-n2nnc(C(=O)OCc3nc(-c4ccccc4C)oc3C)c2C)cc1	+	.
O=C(Cc1cc(-c2ccc(F)cc2F)on1)NC1=NCCS1	-	-
COc1ccc(-c2ccc(=O)n(CCCC(=O)NC(C)C)n2)cc1OC	-	-
CCOc1ccc2nc(N(CCN3CCOCC3)C(=O)c3ccnn3C)sc2c1	-	-
CSCCC(C)(O)CNC(=O)c1cc2ccccc2o1 (stereo not drawn)	+	-
COc1ccc(/C=C2\SC(=S)N(c3cccc(C)c3C)C2=O)cc1OC	-	.
COc1ccc(CN(CC(=O)NC2CCCCC2)S(=O)(=O)c2cccnc2)cc1	-	.
O=C(Nc1nc(C(=O)N2CCN(Cc3ccc4c(c3)OCO4)CC2)co1)c1ccsc1	.	-
Cc1nc2c(c(=O)c3ccccc3n2C)c(=O)n1C1CCCCCC1	+	.
CC(Oc1ccccc1F)C(=O)N1CCN(c2ccc3nnc(-c4ccco4)n3n2)CC1 (stereo not drawn)	+	-
COc1cccc(OC)c1C(=O)Nc1ccc([N+](=O)[O-])cn1	-	.
CC1CCN(CC(O)COCCOc2ccc(C(C)C)cc2)CC1 (stereo not drawn)	.	-
COc1ccc(OC)c(NC(=O)Cc2cc(-c3ccc(F)cc3F)on2)c1	-	-
COc1ccc2nc(N(CCN3CCOCC3)C(=O)c3ccc(Br)s3)sc2c1	+	.
Cc1ccc(-n2ccnc2N2CCN(C(=O)CCCc3ccccc3)CC2)cc1	+	-
Cn1nnc2c(N3CCN(C(=O)c4cc(Cl)ccc4Cl)CC3)ncnc21	-	-
CC(C)c1ccc(S(=O)(=O)NCC2CCN(Cc3cccs3)CC2)cc1	.	-
CCC(=O)Nc1ccc(N2CCCCC2=O)c(OC)c1	+	.
O=C(c1ccc(Cl)c(S(=O)(=O)N2CCOCC2)c1)N1CCc2ccccc21	+	.
COc1ccc(CCC(=O)NCCn2ncc3c(N4CCCCC4)ncnc32)cc1	+	-
CC(O)CNC(=O)C(=O)Nc1ccc([N+](=O)[O-])cc1 (stereo not drawn)	+	.
Cc1cc(C)cc(OCC(O)Cn2c(C3CC(=O)N(Cc4ccccc4)C3)nc3ccccc32)c1 (stereo not drawn)	-	-
SMILES	GluA2 TARP mod	GIRK2 activator
CCN(CC)C(=O)Cn1c(C2CC(=O)N(c3ccc(C)cc3)C2)nc2ccccc21 (stereo not drawn)	-	-
C=CCN1CC(c2nc3ccccc3n2Cc2ccccc2C)CC1=O (stereo not drawn)	-	.
CCCCN1C(=O)CCc2cc(NC(=O)c3ccc4c(c3)OCO4)ccc21	-	-
Cc1cc(NC(=O)c2ccc(S(=O)(=O)Nc3ccc4c(c3)OCO4)o2)no1	-	-
COc1ccc(N2C(=O)N(c3cccc(C(F)(F)F)c3)C3CS(=O)(=O)CC32)cc1 (stereo not drawn)	-	-
CCc1nnc(NS(=O)(=O)c2ccc(NC(=O)c3ccc4ncsc4c3)cc2)s1	-	.
COc1cc(-c2nnc(NC(=O)c3ccc(OC(C)C)cc3)o2)cc(OC)c1OC	-	.
CCOc1cc(C(=O)Nc2nnc(-c3cc(C)n(C)n3)o2)cc(OCC)c1OCC	+	-
COc1cccc(C(=O)Nc2ccc3c(c2)CCCN3C(=O)c2ccccc2)c1	-	.
COCCNC(=O)C(=O)NCC1(c2cccs2)CC1	-	-
Cn1nccc1-c1nnc(NC(=O)c2ccc(Br)o2)o1	+	-
COc1ccc2sc(=NC(=O)c3cc(C)no3)n(CCSC)c2c1	+	-
CCOC(=O)N1CCN(C(=O)CCc2csc(NC(=O)c3cccs3)n2)CC1	-	-
O=C(NCCS(=O)(=O)N1CCN(c2ccccn2)CC1)c1ccc(F)c(F)c1	.	-
COc1ccc(/C=C/C(=O)c2ccc(O)cc2)c(OC)c1	-	.
COc1ccccc1NC(=O)C(C)Sc1nnnn1-c1ccc(Cl)cc1 (stereo not drawn)	-	.
C=CCCC(=O)NCCn1nc(C)cc1C	-	-
COc1ccc(CCS(=O)(=O)Nc2ccc(CC(=O)N(C)C)cc2)cc1	-	-
O=C(NCC(O)(c1ccccc1)C(F)(F)F)c1cc(=O)c2ccccc2o1 (stereo not drawn)	-	-
COc1ccccc1CNC(=O)CC1CCCCN1S(=O)(=O)c1ccccc1 (stereo not drawn)	-	.
COc1ccc(Nc2cc(C)nc(-n3cc([N+](=O)[O-])cn3)n2)cc1OC	-	-
CCOc1ccccc1NC(=O)c1ccc(=O)n(Cc2ccccc2Cl)c1	+	-

High-throughput results as filed in PubChem.
